# Data taken from PubChem BioAssay AID686979 (National Center for Advancing Translational Sciences (NCATS), 2013).
# In all, about 420,000 compounds went through this assay and about 50,000 (12%) were called active. Not shown: some 26% with an inconclusive outcome. For the sample, actives were picked, then their nearest neighbours and some compounds at random. Unmarked numbers belong to inactive results. Calls come from the whole dose curve; as a rule, active = well fitted inhibition curve with a large enough effect; inconclusive = small, poorly fitted or top-dose-only effect; inactive = flat fitted curve, though single readings scatter.
# Assay: qHTS for Inhibitors of human tyrosyl-DNA phosphodiesterase 1 (TDP1): qHTS in cells in presence of CPT; note: nearly all actives have a fitted effect of over 55% in size
# Conditions: chicken DT40 Tdp1-/-;hTDP1 cells + 20 nM CPT, ATP luminescence, 48 h; series mostly up to 46.2 µM; activity change, negative = growth inhibition: at the top concentration
# Summary of the method: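 Chicken DT40 Tdp1-/- cells stably complemented with human TDP1 were seeded at 400 cells/well in medium containing 20 nM camptothecin, exposed to pin-transferred compounds, and grown at 37 °C for at least 48 hr. Viability was read as ATP luminescence.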
# % is set by controls: 0 for no effect and ±100 for the full control effect; potency is the fitted concentration of half-maximal effect.
SMILES,"activity change, negative = growth inhibition [%]",Potency
COC(=O)c1ccc(Nc2ncnc3sccc23)cc1,-7.33,–
CCCCOC(=O)Nc1nnc(CC(=O)NCc2ccccc2)s1,2.02,–
CN(Cc1ccccc1)S(=O)(=O)c1nnc(NC(=O)c2ccccc2F)s1,-20.1,–
CSc1ccc(NC(=O)/C=C/C(=O)O)cc1,13.8,–
Cc1cccnc1NC(=O)CSc1nnc(COc2ccc(C(C)C)cc2)n1C,-14,–
O=S(=O)(NCc1ccccc1)c1ccc(S(=O)(=O)N2CCCC2)cc1,-21.9,–
COc1ccccc1N1CCC(N2CCN(CC(C)(C)C)C(CCO)C2)CC1 (stereo unspecified),-28.9,–
CC(=O)OCC(C)n1c(=O)c2ccccc2n1C(C)=O (stereo unspecified),-1.82,–
CC(C)NC(=O)Nc1ccc2c(c1)C(=O)N([C@H](C)CO)C[C@H](C)[C@@H](CN(C)Cc1ccc(C(F)(F)F)cc1)OCCCC[C@@H](C)O2,–,13 µM (active)
Cc1cnc(CNc2nc(-c3cccnc3)nc3ccccc23)cn1,-3.03,–
CCC(=O)N(Cc1cc2cc(OC)ccc2[nH]c1=O)c1ccccc1C,-12.5,–
COC(=O)c1ccc(CSc2nc3cc(Cl)ccc3o2)cc1,-6.06,–
Cc1ccc(-c2cc(C(=O)N/N=C/C=C/c3ccco3)c3ccccc3n2)cc1C,–,8.2 µM (active)
O=C(Nc1cccc2cccnc12)c1ccc2sc([C@H]3C[C@H](O)[C@@H](CO)O3)nc2c1,–,18.4 µM (active)
Cc1cc(=O)n(CC(=O)Nc2cccc([N+](=O)[O-])c2)c(-n2nc(C)cc2C)n1,–,20.6 µM (active)
COc1cc(OC)cc(C(=O)NCCCn2ccnc2)c1,28.8,–
CN1C(=O)/C(=C\c2cc(Br)cs2)c2ccccc21,-29.3,–
O=C(c1cc2cc(Br)cc(Br)c2oc1=O)N1CCOCC1,1.58,–
CCc1ccc(NC(=O)NC(C)c2ccc3c(c2)OCO3)cc1 (stereo unspecified),-12.2,–
CSCCC(NC(=O)COc1ccccc1)C(=O)OCCOc1ccc(Br)cc1 (stereo unspecified),-7.17,–
Cc1oc2ccc(O)c(CN3CCCCC3)c2c1C(=O)Nc1cccc(C(F)(F)F)c1,–,11.6 µM (active)
COc1ccccc1-c1c(C#N)c(N)nc2c1CCC2,12.8,–

SMILES,"activity change, negative = growth inhibition [%]",Potency
Cc1ccc(S(=O)(=O)N2[C@@H](c3cccc4ccccc34)C(C(=O)O)=C[C@H]2C(C)(C)C)cc1,5.23,–
COc1ccccc1-c1nc(N2CCN(C)CC2)c2ccccc2n1,–,inactive
CCn1cc(NC(=O)Nc2ccc(OC)c(OC)c2)c(C(N)=O)n1,11.3,–
COc1ccccc1-c1nn(Cc2ccccc2)cc1C(=O)N1CCN(c2ncccn2)CC1,–,25.9 µM (active)
Cc1ccc(S(=O)(=O)n2nc(OC(=O)C(C)(C)C)cc2N)cc1,5.36,–
Cc1cccc(-c2nnc(SC(C)C(=O)Nc3ccccc3)n2C)c1 (stereo unspecified),-10.2,–
COc1ccc(CC(=O)N2N=C(C)CC2(O)C(F)(F)F)cc1 (stereo unspecified),–,2.91 µM (active)
CCC(C)CN1CCC(CO)(Cc2ccccc2Cl)CC1 (stereo unspecified),-27.3,–
CCO[C@H]1OC(C(=O)N2CCOCC2)=C[C@@H](c2ccc3c(c2)OCO3)[C@@H]1CCCO,-0.536,–
N#C/C=C(/c1ccc(F)cc1)N1CCOCC1,-2.86,–
CNc1ccc(-c2nc(-c3ccco3)no2)cc1[N+](=O)[O-],-19.2,–
c1csc(-c2nnc(COc3ncnc4sccc34)o2)c1,-2.84,–
COc1ccc(-n2ccn(CC(=O)Nc3ccc(C)c(C)c3)c(=O)c2=O)cc1OC,-3.68,–
O=C(COC(=O)CCCSc1nc2ccccc2[nH]1)Nc1ccc(Oc2ccccc2)cc1,-13,–
Cc1ccc(N=C2SCCCN2C(=O)c2cccc(N3C(=O)CCC3=O)c2)cc1Cl,-4.22,–
Cc1cc(C)cc(N)c1,-11.1,–
CCOc1nc(NCCN2CCOCC2)nc(Nc2ccc(C)cc2)n1,-12.3,–
CCC(CC)c1nnc(NC(=O)C2=COCCO2)s1,11.4,–
COCCn1nnnc1C(c1cc2ccc(OC)cc2[nH]c1=O)N1CCc2ccccc2C1 (stereo unspecified),-27.8,–
CCC(=C/c1sc2ccc3ccccc3c2[n+]1C)/C=C1\Sc2ccc3ccccc3c2N1C,–,0.231 µM (active)
N#Cc1ccccc1CN1C(=O)S/C(=C/c2cccn2-c2cccc(C(=O)O)c2)C1=O,-7.91,–
COc1ncnc2c1ncn2CCCNCCN1CCOCC1,7.08,–

SMILES,"activity change, negative = growth inhibition [%]",Potency
Cc1nnc(SCC2=C(C(=O)O)N3C(=O)C(NC(=O)Cn4nc(C)c(Cl)c4C)C3SC2)s1 (stereo unspecified),-15.2,–
O=S(=O)(/N=C(/Nc1ccccc1)c1ccccc1)c1cccs1,-15.8,–
COc1ccc(OC)c(S(=O)(=O)N2CCCC(C(=O)NCCc3ccccc3)C2)c1 (stereo unspecified),-18.8,–
Cc1cc(OCCCCOc2ccc(C#N)cc2)ccc1[N+](=O)[O-],–,13 µM (active)
C=CCC[C@@H](Cc1ccc(F)cc1)C(=O)O[C@H](CNC(=O)[C@H](CC=C)CC(=O)N(CCO)Cc1ccccc1)c1ccccc1,–,18.4 µM (active)
Cc1nn(CC#N)c(=O)n1N(C)c1ncc(C(F)(F)F)cc1Cl,10.2,–
Cn1c(=O)c2c(nc(SCCNS(=O)(=O)c3ccccc3)n2C)n(C)c1=O,-26.8,–
COc1ccc(CNC(=O)COC(=O)c2sccc2C)cc1OC,-16.2,–
COc1cccc(N(CC(=O)NC2CCCC2)C(=O)CCCC(=O)Nc2ccccn2)c1,-0.665,–
Cc1ccc(OCc2cc(C(=O)N(C)CCc3ccccc3)no2)cc1C,-13.4,–
CC(=O)Nc1ccc(-c2ccnc3c2CC(C(=O)NC(C)C)O3)cc1 (stereo unspecified),-23.4,–
O=C(NC(c1ccc(-c2ccccc2)cc1)c1cnccn1)C1CCN(CCOc2ccc(Cl)cc2Cl)CC1 (stereo unspecified),–,16.4 µM (active)
O=C(CSc1nnc(-c2ccncc2)o1)Nc1cccc(Cl)c1,0.739,–
Cn1c(-c2ccccc2)c[n+]2c1CCCCC2,5.76,–
COC(=O)c1ccc(CN2C(=O)NC(c3ccccc3)(c3ccccc3)C2=O)o1,-4.55,–
COc1cc(C=NNC(=O)c2cccnc2)ccc1OC(=O)c1ccccc1F,7.47,–
CCOC(=O)COn1c(=O)c(-c2ccc(OCC)cc2)[n+]([O-])c2ccccc21,-16.7,–
Cc1ccc(CNC(=O)CCNS(=O)(=O)c2cccc3nonc23)cc1,0.319,–
O=C(NCc1ccco1)c1cccn2c(=O)c3c4c(sc3nc12)CCCC4,–,9.2 µM (active)
Cc1cccc(NS(=O)(=O)c2ccc(-c3cnc(C4CC4)o3)cc2)c1,–,0.731 µM (active)
COc1cc(C(=O)NCc2ccncc2)cc(Br)c1OCc1ccccc1,–,18.4 µM (active)
Cc1cc(C(F)F)nn1CC(=O)NC1CCCCCC1,3.43,–

SMILES,"activity change, negative = growth inhibition [%]",Potency
Cc1cccc(NC(=O)N2CCCCCC2)c1C,1.89,–
CCn1c(=O)cc(SCC(=O)NCc2ccc3c(c2)OCO3)c2ccccc21,-32.1,–
O=C(CCn1c(=S)[nH]c2ccccc2c1=O)NCCCN1CCCC1=O,4.25,–
Cc1cccc2cc(CN(Cc3cccs3)C(c3nnnn3C3CCCC3)C(C)C)c(=O)[nH]c12 (stereo unspecified),-77.9,–
Cc1ccc(Cl)cc1NC(=O)COC(=O)C1CCCCC1,8.46,–
O=C1/C(=C/c2ccc3c(c2)OCO3)Oc2cc(OCC(=O)N3CC(O)C[C@H]3C(=O)O)ccc21 (stereo partly specified),-3.66,–
COc1ccc(-c2cc(-c3ccc(F)cc3)nc3c2COc2ccccc2-3)cc1,-25.9,–
Cc1nc2ccccc2c2oc(C(=O)NCCCN3CCC(C)CC3)cc12,-23.5,–
OCC1(CO)CC2(C1)CC(CO)(CO)C2,17.5,–
COc1cc2c(cc1OC)C(COc1ccc(F)cc1)N(C(=O)c1ccccc1F)CC2 (stereo unspecified),–,18.4 µM (active)
CC(C)CC(CO)N1CCN(C(=O)c2ccc(Cl)cc2Cl)CCC1=O (stereo unspecified),-15.8,–
COc1ccc(/C=C(\NC(=O)c2ccc(OCC(C)C)cc2)C(=O)OCc2ccco2)cc1,–,20.6 µM (active)
c1ccc2cc3[nH]c(CN4CCCCC4)nc3cc2c1,-8.01,–
CC(=O)c1c(C)oc2ccc(NS(=O)(=O)c3ccc(C(=O)O)cc3)cc12,0.313,–
CC(C)CCNC(=O)CCNS(=O)(=O)c1ccc(Cl)cc1,-2.47,–
O=C1CC2(CCCC2)C(=O)N1CN1CCN(S(=O)(=O)c2ccc(F)cc2F)CC1,2.4,–
Cc1cc(C)n(-c2ccc(NC(=O)C3CCCCN3C(=O)c3cccs3)cc2)n1 (stereo unspecified),-10.8,–
CCOc1ccc(C(CC(=O)O)n2cnnn2)cc1OC (stereo unspecified),1.9,–
COCCN(C(=O)CSCc1ccc(C)cc1)c1c(N)n(CC(C)C)c(=O)[nH]c1=O,9.75,–
O=C(CSc1ccccc1F)NC1CCS(=O)(=O)C1 (stereo unspecified),-0.0027,–
Cn1cncc1COC(=O)c1ccc(Cl)cc1,-14.8,–
CN(/N=C/c1ccccc1)C(=S)c1ccccc1,-24.4,–

SMILES,"activity change, negative = growth inhibition [%]",Potency
O=C1N[C@H](Cc2c[nH]c3ccccc23)COC(=O)[C@H](Cc2ccc(F)cc2)C/C=C\C[C@H]1CC(=O)N(CCO)Cc1ccccc1,–,23.1 µM (active)
Cc1cc(NC(=O)COc2ccc([N+](=O)[O-])cc2)no1,1,–
Cc1c(NC(=O)c2coc(=O)c(Br)c2)c(=O)n(-c2ccccc2)n1C,–,2.59 µM (active)
CN(C)c1ccc(/C=N/N(Cc2ccccc2)c2ccccc2)cc1,5.33,–
CCOC(=O)c1ccc(NC(=O)CCS(=O)(=O)c2ccc(C)cc2)cc1,–,18.4 µM (active)
CCCOC(=O)c1ccc(N2C(=O)c3ccccc3C2=O)cc1,-3.9,–
CC(NC(=O)Nc1ccccc1)C(c1cccs1)N1CCN(c2ccccc2)CC1 (stereo unspecified),–,13 µM (active)
CCn1cc(CN2CCC(C(=O)Nc3cccc(-c4cccc(Cl)c4)c3)CC2)cn1,–,16.4 µM (active)
CCOC(=O)[C@]12CCC=C1N(Cc1ccco1)C(=O)[C@H](CC(=O)N1CCSCC1)C2,-27.5,–
NC(=O)C(Cc1ccccc1)NC(=O)C12CC3CC(CC(C3)C1)C2 (stereo unspecified),-17.9,–
COc1ccc(/C=C(\NC(=O)c2ccccc2)C(=O)NCCN2CCOCC2)cc1OC,10.4,–
O=C(Nc1cccc(Cl)c1)c1cncn1-c1ccc(F)cc1,-3.46,–
Cc1ccc(-n2ncc3c2CCCC3NC(=O)c2cnccn2)cc1C (stereo unspecified),–,20.6 µM (active)
Cc1ccc(NC(=O)CCNC(=O)c2ccc([N+](=O)[O-])cc2)cc1S(=O)(=O)N1CCOCC1,-17.7,–
CCCN(CCC)S(=O)(=O)c1ccc(C(=O)Nc2sc3c(c2C(=O)OC)CCN(CC)C3)cc1,–,16.4 µM (active)
O=C1/C(=C/c2ccc3c(c2)OCO3)CCC/C1=C\c1ccc2c(c1)OCO2,-23.1,–
O=C(c1ccccc1F)N(Cc1ccccc1)Cc1ccccc1,–,8.2 µM (active)
CC(C)(C)NC(=O)NCc1ccco1,-26.1,–
